# Test results: PubChem BioAssay (NCATS)
# “And” between values parts separate entries of the source, which are not always exact repeats. Identical values can stand only once. Results filed as inconclusive are left out. A call without a number means that no potency is given here. Some structures have more than one record in an assay (separate samples or runs), and their calls can disagree. The source made the active and inactive calls. Unless noted, the call rests on the fitted dose curve; in most records, active means well fitted curve in the direction sought with a large enough effect; inconclusive means small, poorly fitted or top-dose-only effect, or another doubt; inactive means no such curve, though single readings can be large; an effect the other way counts as inactive or inconclusive.
# Columns and labels:
# [1] = biological target: Guanine nucleotide-binding protein G(i) subunit alpha-1 (Homo sapiens) (UniProt P63096); assay: qHTS Assay for Inhibitors of RGS12 GoLoco Motif Activity (Green Fluorophore) (AID 879);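 further: negative values mean loss of peptide binding seen as reduced polarization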
# In short: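 Fluorescence polarization assay: 50 nM Gαi1 with 10 nM FITC-labeled RGS12 GoLoco peptide in 10 mM Tris pH 7.5, 150 mM NaCl, 0.1 mM GDP, 0.05% NP40, 10 min at room temperature with compound.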
# [2] = biological target: Cytochrome P450 3A4 (Homo sapiens) (UniProt P08684); assay: qHTS Assay for Inhibitors and Substrates of Cytochrome P450 3A4 (AID 884); further: nearly all actives have a fitted effect of over 50% in size; further: potency means the concentration at half of the fitted maximal effect; on activity change, negative = inhibition: series mostly up to about 57 µM
# In short: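 20 nM human CYP3A4 with 25 uM Luciferin-PPXE (at KM) in 200 mM KPO4, preincubated 10 min with compound; NADPH regeneration started a 60 min RT reaction. Luciferin detected by luminescence, normalized to 57 uM ketoconazole as full inhibition.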
# [3] = qHTS Assay for Identification of Small Molecule Antagonists for NFkB Signaling Pathway (AID 895; active means well fitted inhibition curve with a large enough effect in the signal ratio, with a control signal flat, not every such curve was filed as active; the % refers to the signal ratio)
# In short: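 ME-180 NFkB-bla cells (beta-lactamase under NFkB response element), plated overnight, treated with compound then 10 pM TNF alpha (about EC50) for 5 hrs at 37 C. LiveBLAzer FRET read at 460/530 nm emission, 405 nm excitation.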
# [4] = qHTS Assay for Identification of Small Molecule Agonists for Thrombopoietin (TPO) Signaling Pathway (AID 917); further: potency means the concentration at half of the fitted maximal effect
# In short: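 We measured Glycoprotein IIb promoter–luciferase output in IL-3-starved Ba/F3 murine cells expressing the human TPO receptor after 24 hrs at 37 C with compounds and 26 pM TPO.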
# [5] = biological target: Muscarinic acetylcholine receptor M1 (Rattus norvegicus) (UniProt P08482); assay: qHTS Assay for Antagonists of Acetylcholine Muscarinic M1 Receptor: Kinetic Measurement of Intracellular Calcium Response (AID 943); further: nearly all actives have a fitted effect of over 75% in size; further: potency means the concentration at half of the fitted maximal effect;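 on activity change, negative = inhibition: Fluo-4 calcium signal as peak divided by basal fluorescence over 4 min; series mostly up to about 35 µM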
# In short: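 Rat M1-CHO cells, 2000/well, overnight → Fluo-4 no-wash dye with probenecid, 1 h 37C → compound 10 min, room temp → basal read 6 s → carbachol EC80 (100 nM) → 4 min kinetic read; peak/basal.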
# [6] = biological target: Muscarinic acetylcholine receptor M1 (Rattus norvegicus) (UniProt P08482); assay: qHTS Assay for Antagonists of Acetylcholine Muscarinic M1 Receptor: Measurement of IP-One Response (AID 944); further: nearly all actives have a fitted effect of over 75% in size; further: potency means the concentration at half of the fitted maximal effect
# In short: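 M1-CHO (rat), 2000 cells/well, overnight recovery; cpd 10 min; carbachol EC80 (200 nM), 30 min, HEPES buffer + 50 mM LiCl pH 7.4; IP-One HTRF, Ex 337, Em 620/665 nm.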
# [7] = biological target: Pyruvate kinase (Leishmania mexicana) (UniProt Q27686); assay: qHTS Validation Assay for Inhibitors of Leishmania Mexicana Pyruvate Kinase (AID 945); further: potency means the concentration at half of the fitted maximal effect
# In short: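 Mutant LmPYK (E451W), 0.2 nM, plus 0.5 mM PEP and 0.1 mM ADP in 50 mM imidazole pH 7.2 containing 0.01% Tween 20 and 0.05% BSA. Incubated 1 h at room temperature; luminescence via PKLight, normalized to DMSO.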
# [8] = biological target: Cytochrome P450 3A4 (Homo sapiens) (UniProt P08684); assay: qHTS Assay for Activators of Cytochrome P450 3A4 (AID 885); further: nearly all actives have a fitted effect of over 65% in size; further: potency means the concentration at half of the fitted maximal effect
# In short: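 Quantitative HTS format: compounds preincubated with 20nM human CYP3A4 and Luciferin-PPXE substrate at KM, reaction started by NADPH regeneration, stopped after 60 min, luciferase luminescence read 20 min later.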
# [9] = biological target: Cytochrome P450 2C19 (Homo sapiens) (UniProt P33261); assay: qHTS Assay for Inhibitors and Substrates of Cytochrome P450 2C19 (AID 899); further: nearly all actives have a fitted effect of over 60% in size; further: potency means the concentration at half of the fitted maximal effect
# In short: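 Signal comes from luciferase acting on luciferin released by CYP2C19-mediated hydroxylation of Luciferin-H EGE, 10uM (KM). Assay mix: 5nM enzyme, 50mM KPO4; 60 min at 37C with NADPH regeneration. Data normalized against 57uM ketoconazole.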
# [10] = qHTS Assay for Identification of Small Molecule Agonists for NFkB Signaling Pathway (AID 928; calls by dose curve); details: NFkB beta-lactamase reporter cells, blue/green ratio
# In short: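 ME-180 NFkB-bla cells carry a beta-lactamase reporter under an NFkB response element. Compound plus 10 pM TNF alpha (final) was applied for 5 hrs at 37 C. After 2 hrs with LiveBLAzer substrate, 460/530 nm emission was read at 405 nm excitation.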
# [11] = biological target: Cytochrome P450 2D6 (Homo sapiens) (UniProt P10635); assay: qHTS Assay for Inhibitors and Substrates of Cytochrome P450 2D6 (AID 891); further: nearly all actives have a fitted effect of over 60% in size; further: potency means the concentration at half of the fitted maximal effect;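 on activity change, negative = inhibition: luciferin methyl ether substrate demethylated by CYP2D6 with NADPH regeneration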
# In short: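 Human CYP2D6 (5 nM) with 30 uM Luciferin-ME EGE (at Km) in 100 mM KPO4, compound preincubated 10 min, then NADPH regeneration system for 60 min at room temperature. Luciferin read by luminescence; normalized to 1.43 uM quinidine.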
# [12] = qHTS Assay for Identification of Small Molecule Agonists for Hypoxia Response Element Signaling Pathway (AID 914; active means well fitted activation curve with a large enough effect in the signal ratio, with a control signal flat, not every such curve was filed as active; the % refers to the signal ratio); details: ME-180 (cervical carcinoma) HRE-bla reporter, beta-lactamase ratio, CoCl2, 17 h; stronger effect = higher value
# In short: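 Reporter activity (beta-lactamase, CCF4 460nm/530nm ratio) in HRE-bla ME-180 cells is recorded after 17 h compound exposure with EC50 CoCl2 at 37 degrees Celsius. AC50 values come from titration data.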
# [13] = Confirmation and Secondary Assay for Modulators of Hemoglobin Beta Chain Splicing at IVS2 654 locus (AID 910);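 further: HeLa cells stably carrying EGFP split by mutant beta-globin IVS2-654 intron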
# In short: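 HeLa cells stably expressing EGFP interrupted by β-globin IVS2-654 intron, seeded overnight in Opti-MEM/2% FCS, then treated 2 days at 37 °C. Restored splicing read as total peak GFP intensity per well by laser scanning cytometry (488 nm excitation, 500–520 nm emission); 500 nM antisense PNA as control.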
# [14] = Confirmation and Secondary Assay for Modulators of Hemoglobin Beta Chain Splicing at IVS2 705 locus (AID 930);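 further: HeLa cells stably expressing the EGFP-705 splicing reporter; GFP fluorescence per well restored by corrected splicing of the IVS2-705 intron in EGFP; series mostly up to about 46 µM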
# In short: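 Stable HeLa line with EGFP disrupted by mutant beta-globin intron 2 (705). Overnight attachment, then 2 days of compound at 37C, 5% CO2. Signal: peak GFP intensity summed over objects 5-250 µm.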
# [15] = biological target: Cytochrome P450 2C9 (Homo sapiens) (UniProt P11712); assay: qHTS Assay for Inhibitors and Substrates of Cytochrome P450 2C9 (AID 883); further: nearly all actives have a fitted effect of over 60% in size; further: potency means the concentration at half of the fitted maximal effect
# In short: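 Signal: luciferase luminescence reporting luciferin produced by CYP2C9. Conditions: 10nM enzyme, Luciferin-H 100uM at KM, 25mM KPO4, 37C, 60 min NADPH-driven reaction. Reference: 57uM sulphaphenazole as 100% inhibition.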
# [16] = qHTS Assay for Identification of Small Molecule Antagonists for Thrombopoietin (TPO) Signaling Pathway (AID 918); details: TPO-dependent cell signaling reporter, antagonist mode; further: potency means the concentration at half of the fitted maximal effect; nearly all actives have a fitted effect of over 60% in size
# In short: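 Ba/F3 (murine, hTPO-R, GPIIb-luc reporter); overnight IL-3 withdrawal; cpd + TPO 26 pM final (EC50); 24 h 37 C/5% CO2; Steadylite luminescence after 10 min RT.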
# Chain of Guanine nucleotide-binding protein G(i) subunit alpha-1 (Homo sapiens) (P63096 whole entry, looked up): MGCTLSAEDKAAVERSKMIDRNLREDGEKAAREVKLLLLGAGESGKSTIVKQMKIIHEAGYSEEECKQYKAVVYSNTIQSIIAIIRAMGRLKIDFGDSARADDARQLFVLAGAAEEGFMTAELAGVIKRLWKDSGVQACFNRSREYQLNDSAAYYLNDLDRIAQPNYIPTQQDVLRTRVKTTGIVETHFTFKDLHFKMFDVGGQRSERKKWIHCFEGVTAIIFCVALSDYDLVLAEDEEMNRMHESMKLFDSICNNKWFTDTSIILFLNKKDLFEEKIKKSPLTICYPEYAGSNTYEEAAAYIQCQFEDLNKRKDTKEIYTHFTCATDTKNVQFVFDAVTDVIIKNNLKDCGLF
# Chain of Cytochrome P450 3A4 (Homo sapiens) (P08684 whole entry, looked up): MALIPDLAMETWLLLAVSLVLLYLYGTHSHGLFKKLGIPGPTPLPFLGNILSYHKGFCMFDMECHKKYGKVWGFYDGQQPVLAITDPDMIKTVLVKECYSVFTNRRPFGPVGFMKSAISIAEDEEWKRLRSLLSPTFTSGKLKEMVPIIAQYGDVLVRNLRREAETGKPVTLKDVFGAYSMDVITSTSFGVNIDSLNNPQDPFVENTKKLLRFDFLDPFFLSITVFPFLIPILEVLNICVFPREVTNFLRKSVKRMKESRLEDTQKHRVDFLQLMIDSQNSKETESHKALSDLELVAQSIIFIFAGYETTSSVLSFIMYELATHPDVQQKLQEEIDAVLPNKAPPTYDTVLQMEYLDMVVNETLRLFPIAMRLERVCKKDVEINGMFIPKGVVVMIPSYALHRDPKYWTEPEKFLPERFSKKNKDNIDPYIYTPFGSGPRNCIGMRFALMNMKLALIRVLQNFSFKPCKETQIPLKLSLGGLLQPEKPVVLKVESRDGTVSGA
# Chain of Pyruvate kinase (Leishmania mexicana) (Q27686 2-499 E452W): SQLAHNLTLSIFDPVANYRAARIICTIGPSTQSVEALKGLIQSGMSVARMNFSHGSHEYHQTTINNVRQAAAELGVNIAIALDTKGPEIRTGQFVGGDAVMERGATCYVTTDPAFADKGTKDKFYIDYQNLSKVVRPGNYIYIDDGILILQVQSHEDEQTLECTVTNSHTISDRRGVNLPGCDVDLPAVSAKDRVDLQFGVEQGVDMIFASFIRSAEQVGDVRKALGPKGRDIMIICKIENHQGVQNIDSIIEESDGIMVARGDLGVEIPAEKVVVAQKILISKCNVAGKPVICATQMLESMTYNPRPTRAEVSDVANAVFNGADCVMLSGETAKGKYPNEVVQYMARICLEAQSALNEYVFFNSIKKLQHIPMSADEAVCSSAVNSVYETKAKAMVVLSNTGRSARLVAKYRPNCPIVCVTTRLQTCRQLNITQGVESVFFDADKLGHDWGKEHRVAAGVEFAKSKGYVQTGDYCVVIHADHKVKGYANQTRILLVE
# Chain of Cytochrome P450 2D6 (Homo sapiens) (P10635 whole entry, looked up): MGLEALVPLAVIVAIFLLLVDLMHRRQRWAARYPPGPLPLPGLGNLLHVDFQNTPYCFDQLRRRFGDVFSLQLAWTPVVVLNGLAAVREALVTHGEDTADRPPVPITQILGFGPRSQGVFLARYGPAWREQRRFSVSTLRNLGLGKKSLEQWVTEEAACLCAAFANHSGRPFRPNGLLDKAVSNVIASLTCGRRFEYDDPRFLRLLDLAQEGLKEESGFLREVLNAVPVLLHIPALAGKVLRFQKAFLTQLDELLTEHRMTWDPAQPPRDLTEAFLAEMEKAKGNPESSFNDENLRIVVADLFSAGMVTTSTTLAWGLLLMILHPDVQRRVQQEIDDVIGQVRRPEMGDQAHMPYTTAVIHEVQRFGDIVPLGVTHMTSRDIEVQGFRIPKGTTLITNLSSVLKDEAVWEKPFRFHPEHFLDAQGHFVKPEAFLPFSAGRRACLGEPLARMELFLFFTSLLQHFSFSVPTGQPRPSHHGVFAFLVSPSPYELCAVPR
# Chain of Muscarinic acetylcholine receptor M1 (Rattus norvegicus) (P08482 whole entry, looked up): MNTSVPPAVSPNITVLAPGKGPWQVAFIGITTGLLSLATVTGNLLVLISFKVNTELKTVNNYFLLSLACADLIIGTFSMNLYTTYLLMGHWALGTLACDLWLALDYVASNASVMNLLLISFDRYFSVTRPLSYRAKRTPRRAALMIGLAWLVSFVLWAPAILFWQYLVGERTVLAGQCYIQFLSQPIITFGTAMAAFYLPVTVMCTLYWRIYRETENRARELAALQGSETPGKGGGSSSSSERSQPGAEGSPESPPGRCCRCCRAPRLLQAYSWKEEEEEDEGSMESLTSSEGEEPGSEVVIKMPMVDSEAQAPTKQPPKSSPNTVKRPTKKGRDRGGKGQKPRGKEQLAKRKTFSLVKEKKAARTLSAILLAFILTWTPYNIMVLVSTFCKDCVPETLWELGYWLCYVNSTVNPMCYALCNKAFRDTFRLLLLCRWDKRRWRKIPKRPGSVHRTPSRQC
# Chain of Cytochrome P450 2C9 (Homo sapiens) (P11712 whole entry, looked up): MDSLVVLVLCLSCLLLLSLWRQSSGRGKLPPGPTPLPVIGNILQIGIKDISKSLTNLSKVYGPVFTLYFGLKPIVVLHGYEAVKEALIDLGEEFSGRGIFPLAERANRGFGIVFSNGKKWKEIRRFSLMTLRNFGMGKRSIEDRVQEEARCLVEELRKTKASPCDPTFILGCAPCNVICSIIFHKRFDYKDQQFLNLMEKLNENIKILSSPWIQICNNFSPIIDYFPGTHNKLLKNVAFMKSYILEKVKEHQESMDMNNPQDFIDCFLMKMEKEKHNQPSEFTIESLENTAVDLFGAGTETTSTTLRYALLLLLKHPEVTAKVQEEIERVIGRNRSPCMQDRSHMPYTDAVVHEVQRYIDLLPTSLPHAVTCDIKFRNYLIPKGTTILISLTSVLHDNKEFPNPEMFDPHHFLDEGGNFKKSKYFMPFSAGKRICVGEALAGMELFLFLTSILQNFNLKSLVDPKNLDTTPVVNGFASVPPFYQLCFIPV
# Chain of Cytochrome P450 2C19 (Homo sapiens) (P33261 whole entry, looked up): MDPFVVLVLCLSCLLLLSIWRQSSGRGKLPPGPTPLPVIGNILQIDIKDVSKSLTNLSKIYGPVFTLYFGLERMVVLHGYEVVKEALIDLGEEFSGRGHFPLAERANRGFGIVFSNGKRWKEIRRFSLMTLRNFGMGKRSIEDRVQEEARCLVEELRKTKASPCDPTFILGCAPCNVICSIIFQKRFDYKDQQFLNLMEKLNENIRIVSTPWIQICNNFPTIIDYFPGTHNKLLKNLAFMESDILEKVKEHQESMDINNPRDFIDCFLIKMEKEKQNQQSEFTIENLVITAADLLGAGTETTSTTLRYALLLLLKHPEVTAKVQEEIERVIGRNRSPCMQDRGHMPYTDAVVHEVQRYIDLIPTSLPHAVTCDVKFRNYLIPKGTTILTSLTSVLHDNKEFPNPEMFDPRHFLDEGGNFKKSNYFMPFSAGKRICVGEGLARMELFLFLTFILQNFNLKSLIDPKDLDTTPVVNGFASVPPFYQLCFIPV
compound,measurement,setting,value
O=C(O)[C@@H]1C[C@@H](C(=O)O)N1,outcome,[1],inactive
same,Potency,[2],inactive
same,Potency,[3],inactive
same,Potency,[4],inactive
same,Potency,[5],inactive
same,Potency,[6],inactive
same,Potency,[7],inactive
COc1cc2c(CCNC(C)=O)c[nH]c2cc1Cl,outcome,[1],inactive
same,Potency,[8],inactive
same,Potency,[9],inactive and 5.01 µM (active)
same,Potency,[10],3160 nM (active)
same,Potency,[7],inactive
COc1ccccc1CNCCCCCCNCCCCCCCCNCCCCCCNCc1ccccc1OC,outcome,[1],inactive
same,Potency,[8],inactive
same,Potency,[3],inactive
same,Potency,[7],inactive
CC(C)(C=O)Cc1cc(C(C)(C)C)c(O)c(C(C)(C)C)c1,outcome,[1],inactive
same,Potency,[8],inactive
same,Potency,[9],inactive
same,Potency,[4],inactive
same,Potency,[5],inactive
same,Potency,[7],inactive
Brc1c(Br)c(Br)c2n[nH]nc2c1Br,outcome,[1],inactive
same,Potency,[2],2510 nM (active)
same,Potency,[8],inactive
same,Potency,[5],inactive
same,Potency,[6],inactive
same,Potency,[7],inactive
O=c1[nH]c2ccccc2n1CCCN1CCN(C(c2ccccc2)c2ccccc2)CC1,outcome,[1],inactive
same,Potency,[2],inactive
same,Potency,[8],15800 nM (active)
same,Potency,[11],794 nM (active)
same,Potency,[4],inactive
same,Potency,[5],5010 nM (active)
same,Potency,[6],15800 nM (active)
same,Potency,[7],inactive
O=C(Nc1cccc(C(=O)Nc2ccc(S(=O)(=O)O)c3cc(S(=O)(=O)O)cc(S(=O)(=O)O)c23)c1)Nc1cccc(C(=O)Nc2ccc(S(=O)(=O)O)c3cc(S(=O)(=O)O)cc(S(=O)(=O)O)c23)c1,outcome,[1],inactive
same,Potency,[8],inactive
same,activation,[12],-24.7% (inactive)
same,Potency,[4],inactive
same,Potency,[5],inactive
same,Potency,[7],inactive
CCCn1c(=O)c2[nH]c(-c3ccc(OCC(=O)NCCN)cc3)nc2n(CCC)c1=O,outcome,[1],inactive
same,Potency,[2],2510 nM (active)
same,Potency,[8],inactive
same,Potency,[4],inactive
same,Potency,[7],inactive
Cc1cc(NC(=O)Nc2ccc3c(ccn3C)c2)sn1,outcome,[1],inactive
same,Potency,[8],inactive
same,Potency,[3],inactive
same,Potency,[9],inactive and 3.16 µM (active)
same,Potency,[4],1580 nM (active)
same,Potency,[5],inactive
NC(N)=NC(=O)c1nc(Cl)c(N2CCCCCC2)nc1N,outcome,[1],inactive
same,Potency,[2],inactive
same,Potency,[3],inactive
same,Potency,[9],5010 nM (active)
same,outcome,[13],inactive
same,outcome,[14],inactive
same,Potency,[6],inactive
NCCSSCCN,outcome,[1],inactive
same,Potency,[2],inactive
same,Potency,[3],inactive
same,outcome,[13],inactive
same,outcome,[14],inactive
same,Potency,[6],inactive
same,Potency,[7],inactive
O=C(O)CC[C@@H](C(=O)O)N1C(=O)c2ccccc2C1=O,outcome,[1],inactive
same,Potency,[2],inactive
same,"activity change, negative = inhibition",[11],21.6% [at 11.4 µM] (inactive)
same,Potency,[4],inactive
same,Potency,[5],25.1 nM (active)
same,Potency,[6],inactive
same,Potency,[7],inactive
O=C(O)c1cc([N+](=O)[O-])ccc1NCCCc1ccccc1,outcome,[1],inactive
same,Potency,[15],7.94 µM (active) and 501 nM (active)
same,Potency,[11],inactive
same,Potency,[9],inactive
same,Potency,[5],inactive
same,Potency,[6],inactive
same,Potency,[7],inactive
CCCN(CC1CC1)c1nc(C)nc(Nc2c(Cl)cc(Cl)cc2Cl)c1Cl,outcome,[1],inactive
same,Potency,[8],inactive
same,Potency,[11],inactive and 1.58 µM (active)
same,Potency,[4],inactive
same,Potency,[5],inactive
same,Potency,[6],inactive
same,Potency,[7],inactive
CNCC[C@H](Oc1ccc(C(F)(F)F)cc1)c1ccccc1,outcome,[1],inactive
same,outcome,[15],inactive
same,Potency,[7],inactive
NC[C@@H]1O[C@H](C23CC4CC(CC(C4)C2)C3)Cc2c1ccc(O)c2O,outcome,[1],inactive
same,Potency,[8],inactive
same,Potency,[16],10000 nM (active)
same,Potency,[5],inactive
same,Potency,[6],inactive
same,Potency,[7],inactive
Cn1c(=O)c2[nH]c(-c3ccccc3)nc2n(C)c1=O,outcome,[1],inactive
same,Potency,[3],inactive
same,Potency,[4],inactive
same,Potency,[6],inactive
same,Potency,[7],inactive
O=C1NC(O)=NC1(c1ccccc1)c1ccccc1,outcome,[1],inactive
same,Potency,[4],inactive
same,Potency,[7],inactive
CN1[C@@H]2CC[C@H]1CC(OC(c1ccccc1)c1ccccc1)C2 (stereo partly drawn),outcome,[1],inactive
same,Potency,[11],2 µM (active) and 1.26 µM (active)
same,activation,[12],14.9% (inactive) and 19% (inactive)
same,Potency,[4],inactive
same,Potency,[7],inactive
CCCCCCCC/C=C\CCCCCCCC(=O)NCCO,outcome,[1],inactive
same,Potency,[8],inactive
same,Potency,[4],inactive
same,Potency,[5],inactive
same,Potency,[6],inactive
same,Potency,[7],inactive
CN1CCc2cc(NC(=O)Nc3cccnc3)ccc21,outcome,[1],inactive
same,Potency,[8],inactive
same,Potency,[4],1580 nM (active)
same,Potency,[5],inactive
same,Potency,[7],20000 nM (active)
C[N+]1(C)CCC(OC(=O)C(c2ccccc2)c2ccccc2)CC1,outcome,[1],inactive
same,Potency,[3],inactive
same,activation,[12],0.751% (inactive)
same,Potency,[4],inactive
same,Potency,[5],15.8 nM (active)
same,Potency,[6],11.2 nM (active)
same,Potency,[7],inactive
CCN1/C(=C/C(C)=O)Sc2ccc(OC)cc21,outcome,[1],inactive
same,Potency,[8],inactive
same,Potency,[5],inactive
same,Potency,[6],inactive
same,Potency,[7],inactive
NCCCCCCCCCCN,outcome,[1],inactive
same,Potency,[4],inactive
same,Potency,[6],inactive
same,Potency,[7],inactive
COc1ccc(/C=C/C(=O)Nc2ccccc2C(=O)O)cc1OC,outcome,[1],inactive
same,Potency,[8],inactive
same,Potency,[6],inactive
same,Potency,[7],12600 nM (active)
CN(C)c1nc(N)c(C(=O)N=C(N)N)nc1Cl,outcome,[1],inactive
same,Potency,[8],inactive
same,Potency,[4],inactive
same,Potency,[6],inactive
same,Potency,[7],inactive
Ic1ccc(N2CCN(Cc3c[nH]c4ncccc34)CC2)cc1,outcome,[1],inactive
same,Potency,[8],inactive
same,Potency,[7],inactive
Clc1ccc(N2CCN(Cc3c[nH]c4ncccc34)CC2)cc1,outcome,[1],inactive
same,Potency,[4],inactive
same,Potency,[6],inactive
same,Potency,[7],inactive
O=C(O)c1cc(=O)c2ccccc2[nH]1,outcome,[1],inactive
same,outcome,[13],inactive
same,Potency,[4],inactive
same,outcome,[14],inactive
same,Potency,[6],inactive
